# According to PubChem BioAssay AID1159580 (chemical genetic matrix, 2015):
# Out of some 5,500 compounds screened, about 2,000 (36%) were called active. About 18% were inconclusive and are not listed. The list shows a part of the results. Values without a mark were called inactive. Rule as the data show it: active = normalized growth mostly below about 0.91 (no sharp cut-off); inconclusive = no clear call, values can overlap the other calls; inactive = mostly above about 0.92.
# Assay: chemical genetic growth profiling, strain panel (AID 1159580);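 also: tested at 20 µM; growth read once vehicle control cultures reached saturation at 30 °C; 1 = growth at the plate median or of vehicle wells; lower values mean less growth of the strain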
# Settings: S. cerevisiae deletion strains, growth OD
# [1] = locus YBL105C, strain PKC1, stronger effect = lower value
# [2] = locus YBR135W, strain CKS1, stronger effect = lower value
# [3] = locus YBR136W, strain MEC1, stronger effect = lower value
# [4] = locus YBR160W, strain CDC28, stronger effect = lower value
# [5] = locus YDL017W, strain CDC7, stronger effect = lower value
# [6] = locus YDL028C, strain MPS1, stronger effect = lower value
# [7] = locus YDL108W, strain KIN28, stronger effect = lower value
# [8] = locus YDL132W, strain cdc53, stronger effect = lower value
# [9] = locus YDL214C, strain PRR2, stronger effect = lower value
# [10] = locus YDR052C, strain DBF4, stronger effect = lower value
# [11] = locus YDR054C, strain cdc34, stronger effect = lower value
# [12] = locus YDR226W, strain ADK1, stronger effect = lower value
# [13] = locus YDR477W, strain SNF1, stronger effect = lower value
# [14] = locus YER123W, strain YCK3, stronger effect = lower value
# [15] = locus YER133W, strain GLC7, stronger effect = lower value
# [16] = locus YFL029C, strain CAK1, stronger effect = lower value
# [17] = locus YFR003C, strain YPI1, stronger effect = lower value
# [18] = locus YFR019W, strain FAB1, stronger effect = lower value
# [19] = locus YFR028C, strain CDC14, stronger effect = lower value
# [20] = locus YGR040W, strain KSS1, stronger effect = lower value
# [21] = locus YGR052W, strain FMP48, stronger effect = lower value
# [22] = locus YGR092W, strain DBF2, stronger effect = lower value
# [23] = locus YHR030C, strain SLT2, stronger effect = lower value
# [24] = locus YHR079C, strain IRE1, stronger effect = lower value
# [25] = locus YHR082C, strain KSP1, stronger effect = lower value
# [26] = locus YHR205W, strain SCH9, stronger effect = lower value
# [27] = locus YIL147C, strain SLN1, stronger effect = lower value
# [28] = locus YJL095W, strain BCK1, stronger effect = lower value
# [29] = locus YJL128C, strain PBS2, stronger effect = lower value
# [30] = locus YJL157C, strain FAR1, stronger effect = lower value
# [31] = locus YJR016C, strain ILV3, stronger effect = lower value
# [32] = locus YJR066W, strain TOR1 (second series), stronger effect = lower value
# [33] = locus YJR066W, strain TOR1, stronger effect = lower value
# [34] = locus YKL048C, strain ELM1, stronger effect = lower value
# [35] = locus YKL067W, strain YNK1, stronger effect = lower value
# [36] = locus YKL101W, strain HSL1, stronger effect = lower value
# [37] = locus YKL203C, strain TOR2, stronger effect = lower value
# [38] = locus YLR113W, strain HOG1, stronger effect = lower value
# [39] = locus YLR133W, strain CKI1, stronger effect = lower value
# [40] = locus YLR403W, strain SFP1, stronger effect = lower value
# [41] = locus YML070W, strain DAK1, stronger effect = lower value
# [42] = locus YMR001C, strain CDC5, stronger effect = lower value
# [43] = locus YMR205C, strain PFK2 (second series), stronger effect = lower value
# [44] = locus YMR277W, strain FCP1, stronger effect = lower value
# [45] = locus YNL006W, strain LST8, stronger effect = lower value
# [46] = locus YNL020C, strain ARK1, stronger effect = lower value
# [47] = locus YNL161W, strain CBK1, stronger effect = lower value
# [48] = locus YNL183C, strain NPR1, stronger effect = lower value
# [49] = locus YNL207W, strain RIO2, stronger effect = lower value
# [50] = locus YNL222W, strain SSU72, stronger effect = lower value
# [51] = locus YNL307C, strain MCK1 (second series), stronger effect = lower value
# [52] = locus YOL136C, strain PFK27, stronger effect = lower value
# [53] = locus YOR061W, strain CKA2, stronger effect = lower value
# [54] = locus YOR119C, strain RIO1, stronger effect = lower value
# [55] = locus YOR231W, strain MKK1, stronger effect = lower value
# [56] = locus YOR329C, strain SCD5, stronger effect = lower value
# [57] = locus YPL031C, strain PHO85, stronger effect = lower value
# [58] = locus YPL153C, strain RAD53, stronger effect = lower value
# [59] = locus YPL204W, strain HRR25, stronger effect = lower value
# [60] = locus YPL209C, strain IPL1, stronger effect = lower value
# [61] = locus YPL256C, strain CLN2, stronger effect = lower value
# [62] = locus YPR025C, strain CCL1, stronger effect = lower value
# [63] = locus YPR106W, strain ISR1, stronger effect = lower value
# [64] = locus YPR111W, strain DBF20, stronger effect = lower value
# [65] = strain NNK1, stronger effect = lower value
# [66] = locus YAR019C, strain CDC15, stronger effect = lower value
# [67] = locus YDL101C, strain DUN1, stronger effect = lower value
# [68] = locus YFL009W, strain cdc4, stronger effect = lower value
# [69] = locus YKL193C, strain SDS22, stronger effect = lower value
# [70] = locus YOL078W, strain AVO1, stronger effect = lower value
# [71] = strain TSCII, stronger effect = lower value
compound,measurement,setting,value
O=C(Nc1cc(Cl)cc(Cl)c1)Nc1cc(-c2ccco2)[nH]n1,normalized growth,[1],0.935
same,normalized growth,[2],0.929
same,normalized growth,[3],0.935
same,normalized growth,[4],0.942
same,normalized growth,[5],0.95
same,normalized growth,[6],0.937
same,normalized growth,[7],0.938
same,normalized growth,[8],0.608 (active)
same,normalized growth,[9],0.293 (active)
same,normalized growth,[10],0.945
same,normalized growth,[11],0.566 (active)
same,normalized growth,[12],0.94
same,normalized growth,[13],0.294 (active)
same,normalized growth,[14],0.15 (active)
same,normalized growth,[15],0.269 (active)
same,normalized growth,[16],0.616 (active)
same,normalized growth,[17],0.94
same,normalized growth,[18],0.147 (active)
same,normalized growth,[19],0.935
same,normalized growth,[20],0.288 (active)
same,normalized growth,[21],0.23 (active)
same,normalized growth,[22],0.128 (active)
same,normalized growth,[23],0.103 (active)
same,normalized growth,[24],0.119 (active)
same,normalized growth,[25],0.209 (active)
same,normalized growth,[26],0.287 (active)
same,normalized growth,[27],0.934
same,normalized growth,[28],0.112 (active)
same,normalized growth,[29],0.944
same,normalized growth,[30],0.257 (active)
same,normalized growth,[31],0.928
same,normalized growth,[32],0.129 (active)
same,normalized growth,[33],0.142 (active)
same,normalized growth,[34],0.454 (active)
same,normalized growth,[35],0.316 (active)
same,normalized growth,[36],0.38 (active)
same,normalized growth,[37],0.253 (active)
same,normalized growth,[38],0.146 (active)
same,normalized growth,[39],0.295 (active)
same,normalized growth,[40],0.229 (active)
same,normalized growth,[41],0.181 (active)
same,normalized growth,[42],0.935
same,normalized growth,[43],0.496 (active)
same,normalized growth,[44],0.777 (active)
same,normalized growth,[45],0.839 (active)
same,normalized growth,[46],0.3 (active)
same,normalized growth,[47],0.948
same,normalized growth,[48],0.169 (active)
same,normalized growth,[49],0.894
same,normalized growth,[50],0.923
same,normalized growth,[51],0.202 (active)
same,normalized growth,[52],0.166 (active)
same,normalized growth,[53],0.322 (active)
same,normalized growth,[54],0.245 (active)
same,normalized growth,[55],0.115 (active)
same,normalized growth,[56],0.951
same,normalized growth,[57],0.204 (active)
same,normalized growth,[58],0.145 (active)
same,normalized growth,[59],0.163 (active)
same,normalized growth,[60],0.941
same,normalized growth,[61],0.14 (active)
same,normalized growth,[62],0.93
same,normalized growth,[63],0.943
same,normalized growth,[64],0.944
same,normalized growth,[65],0.913
S=C(Nc1cc(-c2cccs2)[nH]n1)Nc1ccccc1Cl,normalized growth,[66],0.93
same,normalized growth,[1],0.938
same,normalized growth,[2],0.934
same,normalized growth,[3],0.934
same,normalized growth,[4],0.943
same,normalized growth,[5],0.938
same,normalized growth,[6],0.932
same,normalized growth,[67],0.945
same,normalized growth,[7],0.938
same,normalized growth,[8],0.955
same,normalized growth,[9],0.825
same,normalized growth,[10],0.942
same,normalized growth,[11],0.916
same,normalized growth,[12],0.939
same,normalized growth,[13],0.816
same,normalized growth,[14],0.755
same,normalized growth,[15],0.809
same,normalized growth,[68],0.929
same,normalized growth,[16],0.925
same,normalized growth,[17],0.934
same,normalized growth,[18],0.859
same,normalized growth,[19],0.932
same,normalized growth,[20],0.819
same,normalized growth,[21],0.908
same,normalized growth,[22],0.796
same,normalized growth,[23],0.616 (active)
same,normalized growth,[24],0.842
same,normalized growth,[25],0.821
same,normalized growth,[26],0.813
same,normalized growth,[27],0.93
same,normalized growth,[28],0.748
same,normalized growth,[29],0.908
same,normalized growth,[30],0.836
same,normalized growth,[31],0.935
same,normalized growth,[32],0.778
same,normalized growth,[33],0.773
same,normalized growth,[34],0.885
same,normalized growth,[35],0.835
same,normalized growth,[36],0.891
same,normalized growth,[69],0.917
same,normalized growth,[37],0.866
same,normalized growth,[38],0.739 (active)
same,normalized growth,[39],0.858
same,normalized growth,[40],0.827
same,normalized growth,[41],0.834
same,normalized growth,[42],0.927
same,normalized growth,[43],0.877
same,normalized growth,[44],0.93
same,normalized growth,[45],0.937
same,normalized growth,[46],0.837
same,normalized growth,[47],0.938
same,normalized growth,[48],0.803
same,normalized growth,[49],0.913
same,normalized growth,[50],0.939
same,normalized growth,[51],0.746
same,normalized growth,[70],0.932
same,normalized growth,[52],0.859
same,normalized growth,[53],0.859
same,normalized growth,[54],0.88
same,normalized growth,[55],0.829
same,normalized growth,[56],0.935
same,normalized growth,[57],0.8
same,normalized growth,[58],0.804
same,normalized growth,[59],0.791
same,normalized growth,[60],0.942
same,normalized growth,[61],0.72 (active)
same,normalized growth,[62],0.936
same,normalized growth,[63],0.932
same,normalized growth,[64],0.942
same,normalized growth,[65],0.94
same,normalized growth,[71],0.936
O=C(Nc1cc(Cl)cc(Cl)c1)Nc1cc(-c2cccs2)[nH]n1,normalized growth,[66],0.957
same,normalized growth,[1],0.97
same,normalized growth,[2],0.958
same,normalized growth,[3],0.972
same,normalized growth,[4],0.959
same,normalized growth,[5],0.971
same,normalized growth,[6],0.964
same,normalized growth,[67],0.972
same,normalized growth,[7],0.97
same,normalized growth,[8],0.949
same,normalized growth,[9],0.826
same,normalized growth,[10],0.978
same,normalized growth,[11],0.95
same,normalized growth,[12],0.973
same,normalized growth,[13],0.85
same,normalized growth,[14],0.712
same,normalized growth,[15],0.864
same,normalized growth,[68],0.956
same,normalized growth,[16],0.956
same,normalized growth,[17],0.964
same,normalized growth,[18],0.759 (active)
same,normalized growth,[19],0.967
same,normalized growth,[20],0.816
same,normalized growth,[21],0.916
same,normalized growth,[22],0.686
same,normalized growth,[23],0.459 (active)
same,normalized growth,[24],0.734
same,normalized growth,[25],0.733
same,normalized growth,[26],0.796
same,normalized growth,[27],0.967
same,normalized growth,[28],0.739
same,normalized growth,[29],0.982
same,normalized growth,[30],0.849
same,normalized growth,[31],0.948
same,normalized growth,[32],0.8
same,normalized growth,[33],0.762
same,normalized growth,[34],0.89
same,normalized growth,[35],0.854
same,normalized growth,[36],0.861
same,normalized growth,[69],0.958
same,normalized growth,[37],0.872
same,normalized growth,[38],0.825 (active)
same,normalized growth,[39],0.851
same,normalized growth,[40],0.806
same,normalized growth,[41],0.815
same,normalized growth,[42],0.965
same,normalized growth,[43],0.88
same,normalized growth,[44],0.959
same,normalized growth,[45],0.955
same,normalized growth,[46],0.854
same,normalized growth,[47],0.959
same,normalized growth,[48],0.772
same,normalized growth,[49],0.949
same,normalized growth,[50],0.957
same,normalized growth,[51],0.744
same,normalized growth,[70],0.954
same,normalized growth,[52],0.763
same,normalized growth,[53],0.891
same,normalized growth,[54],0.906
same,normalized growth,[55],0.817
same,normalized growth,[56],0.962
same,normalized growth,[57],0.791
same,normalized growth,[58],0.739
same,normalized growth,[59],0.669
same,normalized growth,[60],0.958
same,normalized growth,[61],0.755 (active)
same,normalized growth,[62],0.963
same,normalized growth,[63],0.953
same,normalized growth,[64],0.947
same,normalized growth,[65],0.948
same,normalized growth,[71],0.961
